Shown are actives, neighbours in structure and some others; about 31% of the full set was active somewhere.
CYP2C19 activ: increases human CYP2C19 enzyme activity; P33261; recombinant CYP2C19, luciferin-H EGE luminescence; active compounds read high; 0 = fully inhibited enzyme, 1 = untreated enzyme; activation factor at 5 µM; 96,000 tested, under 10 active; AID 1025;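 active = activation factor of at least 2 at 5 µM in the primary screen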
Target sequence (P33261 whole entry, looked up): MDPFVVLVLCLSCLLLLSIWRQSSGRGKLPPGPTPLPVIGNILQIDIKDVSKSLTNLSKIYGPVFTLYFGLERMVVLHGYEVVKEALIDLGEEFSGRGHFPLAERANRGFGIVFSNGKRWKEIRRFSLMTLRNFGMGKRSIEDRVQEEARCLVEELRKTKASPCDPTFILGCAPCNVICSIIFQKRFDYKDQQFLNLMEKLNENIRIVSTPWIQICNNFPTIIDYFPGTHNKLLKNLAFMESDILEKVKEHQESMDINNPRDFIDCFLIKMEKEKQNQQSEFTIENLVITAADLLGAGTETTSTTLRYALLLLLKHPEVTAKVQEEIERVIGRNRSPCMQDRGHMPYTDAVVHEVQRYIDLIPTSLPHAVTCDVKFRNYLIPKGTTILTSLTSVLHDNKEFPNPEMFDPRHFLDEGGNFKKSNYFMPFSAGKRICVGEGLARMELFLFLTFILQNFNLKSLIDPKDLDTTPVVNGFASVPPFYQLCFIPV
CYP2C19 inhib: blocks human cytochrome P450 2C19; CYP2C19 Supersomes, luciferin-H EGE luminescence, 30 min; 96,000 compounds, 21% hits; inhibition, % at 5 µM;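 active = CYP2C19 inhibition above a set limit at 5 µM in the primary screen, cut at about 50% in these data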
CYP2C9 inh: human CYP2C9 inhibition; P11712; 96,000 compounds, 20% hits; AID 777; inhibition, % at 5 µM; CYP2C9 Supersomes, luciferin-H conversion, luminescence;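 active = blocking of liver enzyme CYP2C9 beyond about 50% at 5 µM, limit read from the data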
CYP2C9 act: increases human cytochrome P450 2C9 activity; recombinant CYP2C9, luciferin-H conversion, luminescence; active compounds read high; factor 1 = untreated enzyme, 0 = blocked; 96,000 compounds, 1.4% hits; activation factor at 5 µM;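 active = activation factor of 2 or more for CYP2C9 at a 5 µM dose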
PLAP act: activators of human placental alkaline phosphatase; activation fold at 20 µM; purified PLAP enzyme, luminescent substrate read-out; active compounds read high; 96,000 compounds, 1.2% hits; in the data active = activation fold above about 2
Of the large screens only hits and unclear results are named; the others gave an inactive call.

O=C(CN(c1ccc(F)cc1)S(=O)(=O)c1ccc2c(c1)OCCO2)NCC1CCCO1 (configuration not stated)	none
O=C(CCC1N=C2c3ccccc3N=C(SCc3ccccc3Cl)N2C1=O)NCc1ccco1 (configuration not stated)	CYP2C9 inh 60
CC(C)NC(=O)c1onc(CSc2ccccc2)c1C(=O)O	none
CCOC(=O)c1c(C)[nH]c(C(=O)COC(=O)CSCC(=O)N(CC)CC)c1C	none
CC1(c2ccc3noc(-c4ccc(Cl)cc4)c3c2)OCCO1	none
CN(C)c1ccnc(Oc2ccc(C(C)(C)C)cc2)c1C#N	none
CC(C)(C)c1ccc(COn2c(=O)c(-c3ccco3)[n+]([O-])c3ccccc32)cc1	none
C=C(C)C1CC=C(C)/C(=N/NC(=O)CNc2ccc(OCC)cc2)C1 (configuration not stated)	none
CCCc1cc(=O)[nH]c(SCC(=O)N2CCN(c3ccc(F)cc3)CC2)n1	none
COCC(=O)N(Cc1ccco1)c1nnc(C2CCOC2)s1 (configuration not stated)	none
COc1ccc(-c2noc(CCC(=O)N3CCN(c4cccc(C(F)(F)F)c4)CC3)n2)cc1	CYP2C19 inhib 70, CYP2C9 inh 83
CC1(C)CC(n2c(NCCO)nc3c(c2=O)C2(CCCC2)Cc2ccccc2-3)CCO1 (configuration not stated)	CYP2C19 inhib 84, CYP2C9 inh 84
CCOC(=O)c1cc2sc(C)cc2n1CC(=O)N1CCc2ccccc21	none
COc1cc2c(cc1OC)C(c1ccc3c(c1)OCO3)C1=C(CC(C)(C)CC1=O)N2 (configuration not stated)	none
N#Cc1c(-n2ccnc2)cccc1-n1ccnc1	CYP2C19 inhib 81, CYP2C9 inh 94
COc1ccc(N2CCCn3c2nc2c3c(=O)n(Cc3ccccc3F)c(=O)n2C)c(OC)c1	none
O=C(NCC(c1cccnc1)N1CCN(c2ccc(F)cc2)CC1)OCc1ccccc1 (configuration not stated)	CYP2C19 inhib 85, CYP2C9 inh 82
CC(C)CCC(CCN1CCOCC1)c1ccc2c(c1)OCO2 (configuration not stated)	CYP2C19 inhib 95.2, CYP2C9 inh 50.9
C=CCSC1=C(C#N)C(c2ccccc2OC)CC(=O)N1 (configuration not stated)	none
COCCn1c(SCCCc2ccccc2)nc2c1c(=O)[nH]c(=O)n2C	CYP2C9 inh 59
Cc1cccc(N2CCN(S(=O)(=O)c3cnc[nH]3)CC2)c1C	CYP2C19 inhib 98.3, CYP2C9 inh 96.7
COCCn1c(SCC(=O)N2CCCc3ccccc32)nc2ccccc2c1=O	CYP2C19 inhib 96.4, CYP2C9 inh 96.4
CC1CCN(c2nc3c(c(=O)[nH]c(=O)n3C)n2Cc2ccccc2)CC1	none
O=C(CC(c1ccccc1)c1ccccc1O)N1CCCC1 (configuration not stated)	none
COc1ccccc1-c1nnc2sc(COc3ccc(Cl)cc3)nn12	CYP2C19 inhib 81.0, CYP2C9 inh 87.8
COc1cc(C2CC(=O)N3CN(c4ccccc4C)CSC3=C2C#N)cc(OC)c1OC (configuration not stated)	CYP2C9 inh 64
CNC(=O)c1ccc(-c2ccccc2)s1	none
O=C(CCN1C(=O)C2CC=C(Cl)CC2C1=O)Nc1ccccc1O (configuration not stated)	CYP2C19 inhib 59.1
CCOC(=O)CN1C(=O)C(C)(C)Oc2ccc(C(=O)Nc3ccccc3OC)cc21	CYP2C19 inhib 82
O=C(c1ccc(O)cc1)c1ccc(C(=O)c2ccc(O)cc2)cc1	CYP2C9 inh 69
O=S(=O)(NCc1ccccc1)c1ccc(S(=O)(=O)N2CCCCC2)cc1	none
CN=C(c1ccco1)n1c(=S)nc(-c2ccco2)n(C)c1=S	CYP2C19 inhib 79, CYP2C9 inh 66, PLAP act 2.7
CCNS(=O)(=O)c1ccc(C(=O)Nc2ccccc2)cc1	CYP2C9 inh 97
C=CCc1ccccc1OCC(O)CN1CCN(c2ccc(OC)cc2)CC1 (configuration not stated)	CYP2C19 inhib 50
CC(=O)c1c(C)[nH]c(C(=O)N2CCN(C(=O)c3ccco3)CC2)c1C	none
CC1CCCCN1C(=O)Cn1c(=O)n(C2CCCCC2)c(=O)c2ccccc21 (configuration not stated)	none
C/C(=N\OC(=O)c1cccc(C)c1)c1sc(-c2ccccc2)nc1C	CYP2C19 inhib 52.4
O=C(NCCO)c1cccc(Cl)c1	none
O=S(=O)(Nc1ncccc1O)c1ccc(Cl)cc1	CYP2C19 inhib 86
O=C(Nc1ncnc2sc3c(c12)CCCCC3)c1ccc(F)cc1	none
CCOc1ccccc1NC(=O)C1CCN(S(=O)(=O)c2cccc3cccnc23)CC1	CYP2C19 inhib 93
C=CCNC(=O)C1=NOC(CNC(=O)c2c(-c3ccccc3Cl)noc2C)C1 (configuration not stated)	none
O=C(NCC(c1cccnc1)N1CCN(c2ccccc2F)CC1)OCc1ccccc1 (configuration not stated)	CYP2C19 inhib 91, CYP2C9 inh 94
CC(=O)Nc1ccc(S(=O)(=O)Nc2nc3ccccc3nc2N2CCCCCC2)cc1	CYP2C9 inh 70
CCc1cccc(C)c1NC(=O)CSc1nc2ccc(N3C(=O)c4ccccc4C3=O)cc2s1	CYP2C9 inh 51.1
COc1ccc(C(=O)CN2C(=O)C(C)(C)Oc3ccc(C(=O)N4CCCCCC4)cc32)cc1	CYP2C19 inhib 57, CYP2C9 inh 78
Cc1ccc(-c2ccc(S(=O)(=O)N3CCN(C)CC3)cc2)cc1	CYP2C9 inh 52
CC12CC(c3ccccc3O1)N(C(=O)c1ccco1)C(=S)N2c1ccc(F)cc1 (configuration not stated)	CYP2C19 inhib 62.7
COc1ccc(C(c2nnnn2CCc2ccccc2)N2CCN(C3CCCC3)CC2)cc1 (configuration not stated)	none
CCNS(=O)(=O)c1ccc(NS(C)(=O)=O)cc1	none
CCOC(=O)/C(N=O)=C(\O)C1CCN(C(=O)OCC)CC1	none
Cn1c(-c2ccc(F)cc2)cnc1SCC(=O)Nc1ccccc1N1CCOCC1	CYP2C19 inhib 68.3
O=C(COc1ccc(S(=O)(=O)NC2CCCCC2)cc1Cl)NCc1cccnc1	CYP2C9 inh 98
CC(=O)N1CCc2c(sc(NC(=O)c3ccc4c(c3)OCCO4)c2C#N)C1	none
COc1ccc(C(=O)C2CN(c3ccccc3)CC2c2ccc(Cl)cc2)cc1 (configuration not stated)	CYP2C9 inh 63
Cc1nc2ccc(NC(=O)N3CCSCC3)cc2s1	none
C=C(C)c1cccc(C(C)(C)NC(=O)N2CCN(c3ccccn3)CC2)c1	none
Cn1nnnc1SCC(=O)Nc1ccccc1N1CCOCC1	none
CCOCCCNc1ncnc2c1[nH]c1ccccc12	CYP2C19 inhib 60
COc1ccc(Cn2nnnc2C(c2ccncc2)N2CCOCC2)cc1 (configuration not stated)	CYP2C19 inhib 90, CYP2C9 inh 78
Cc1cccc(CSC2=NCCN2C(=O)c2ccc(Br)o2)c1	CYP2C19 inhib 73
CCN(CC)C(c1ccc(F)cc1)c1nnnn1CC1CCCO1 (configuration not stated)	none
COc1ccc(OC)c(C(=O)C2COC(=O)C2)c1 (configuration not stated)	none
Cc1onc(-c2ccccc2)c1C(=O)NC(CC(=O)O)c1ccc(OC(C)C)cc1 (configuration not stated)	none
COc1ccc(OC(=O)CCCN2C(=O)c3ccccc3C2=O)cc1	CYP2C19 inhib 52.9
CC(NC(=O)c1cccc(Cn2cc([N+](=O)[O-])cn2)c1)c1ccc(C(C)(C)C)cc1 (configuration not stated)	CYP2C19 inhib 60.7, CYP2C9 inh 81.1
CCC(c1nnnn1C(C)(C)CC)N(CCCO)Cc1cc2cc(C)cc(C)c2[nH]c1=O (configuration not stated)	CYP2C19 inhib 63, CYP2C9 inh 76
COc1ccc(NC(=O)O/N=C2/CCCc3ccc(OC)cc32)cc1	CYP2C9 inh 62

Assay outcomes from PubChem.
